Results published in PubChem BioAssay AID1159580 (chemical genetic matrix, 2015).
About 2,000 (36%) of roughly 5,500 compounds were called active. Roughly 18% stayed inconclusive and do not appear here. No stated cut-off is given here; in the data, active means normalized growth mostly below about 0.91 (no sharp cut-off); inconclusive means no clear call, values can overlap the other calls; inactive means mostly above about 0.92. The list shows a part of the results.

Experiment: chemical genetic growth profiling, strain panel (AID 1159580);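 further: tested at 20 µM; growth read once vehicle control cultures reached saturation at 30 °C; 1 = growth at the plate median or of vehicle wells; lower values mean less growth of the strain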
Settings: S. cerevisiae deletion strains, growth OD
[1] = locus YAR019C, strain CDC15, active compounds read low
[2] = locus YBL105C, strain PKC1, active compounds read low
[3] = locus YBR135W, strain CKS1, active compounds read low
[4] = locus YBR136W, strain MEC1, active compounds read low
[5] = locus YBR160W, strain CDC28, active compounds read low
[6] = locus YDL017W, strain CDC7, active compounds read low
[7] = locus YDL028C, strain MPS1, active compounds read low
[8] = locus YDL101C, strain DUN1, active compounds read low
[9] = locus YDL108W, strain KIN28, active compounds read low
[10] = locus YDL132W, strain cdc53, active compounds read low
[11] = locus YDL214C, strain PRR2, active compounds read low
[12] = locus YDR052C, strain DBF4, active compounds read low
[13] = locus YDR054C, strain cdc34, active compounds read low
[14] = locus YDR226W, strain ADK1, active compounds read low
[15] = locus YDR477W, strain SNF1, active compounds read low
[16] = locus YER123W, strain YCK3, active compounds read low
[17] = locus YER133W, strain GLC7, active compounds read low
[18] = locus YFL009W, strain cdc4, active compounds read low
[19] = locus YFL029C, strain CAK1, active compounds read low
[20] = locus YFR003C, strain YPI1, active compounds read low
[21] = locus YFR019W, strain FAB1, active compounds read low
[22] = locus YFR028C, strain CDC14, active compounds read low
[23] = locus YGR040W, strain KSS1, active compounds read low
[24] = locus YGR052W, strain FMP48, active compounds read low
[25] = locus YGR092W, strain DBF2, active compounds read low
[26] = locus YHR030C, strain SLT2, active compounds read low
[27] = locus YHR079C, strain IRE1, active compounds read low
[28] = locus YHR082C, strain KSP1, active compounds read low
[29] = locus YHR205W, strain SCH9, active compounds read low
[30] = locus YIL147C, strain SLN1, active compounds read low
[31] = locus YJL095W, strain BCK1, active compounds read low
[32] = locus YJL128C, strain PBS2, active compounds read low
[33] = locus YJL157C, strain FAR1, active compounds read low
[34] = locus YJR016C, strain ILV3, active compounds read low
[35] = locus YJR066W, strain TOR1 (second series), active compounds read low
[36] = locus YJR066W, strain TOR1, active compounds read low
[37] = locus YKL048C, strain ELM1, active compounds read low
[38] = locus YKL067W, strain YNK1, active compounds read low
[39] = locus YKL101W, strain HSL1, active compounds read low
[40] = locus YKL193C, strain SDS22, active compounds read low
[41] = locus YKL203C, strain TOR2, active compounds read low
[42] = locus YLR113W, strain HOG1, active compounds read low
[43] = locus YLR133W, strain CKI1, active compounds read low
[44] = locus YLR403W, strain SFP1, active compounds read low
[45] = locus YML070W, strain DAK1, active compounds read low
[46] = locus YMR001C, strain CDC5, active compounds read low
[47] = locus YMR205C, strain PFK2 (second series), active compounds read low
[48] = locus YMR277W, strain FCP1, active compounds read low
[49] = locus YNL006W, strain LST8, active compounds read low
[50] = locus YNL020C, strain ARK1, active compounds read low
[51] = locus YNL161W, strain CBK1, active compounds read low
[52] = locus YNL183C, strain NPR1, active compounds read low
[53] = locus YNL207W, strain RIO2, active compounds read low
[54] = locus YNL222W, strain SSU72, active compounds read low
[55] = locus YNL307C, strain MCK1 (second series), active compounds read low
[56] = locus YOL078W, strain AVO1, active compounds read low
[57] = locus YOL136C, strain PFK27, active compounds read low
[58] = locus YOR061W, strain CKA2, active compounds read low
[59] = locus YOR119C, strain RIO1, active compounds read low
[60] = locus YOR231W, strain MKK1, active compounds read low
[61] = locus YOR329C, strain SCD5, active compounds read low
[62] = locus YPL031C, strain PHO85, active compounds read low
[63] = locus YPL153C, strain RAD53, active compounds read low
[64] = locus YPL204W, strain HRR25, active compounds read low
[65] = locus YPL209C, strain IPL1, active compounds read low
[66] = locus YPL256C, strain CLN2, active compounds read low
[67] = locus YPR025C, strain CCL1, active compounds read low
[68] = locus YPR106W, strain ISR1, active compounds read low
[69] = locus YPR111W, strain DBF20, active compounds read low
[70] = strain NNK1, active compounds read low
[71] = strain TSCII, active compounds read low

Measured: normalized growth

CC(=O)Oc1ccc2c(=O)c(Oc3ccc(Cl)cc3)c(C)oc2c1
active: [26] 0.802 | [42] 0.768
inactive: [1] 0.969 | [2] 0.964 | [3] 0.968 | [4] 0.954 | [5] 0.962 | [6] 0.963 | [7] 0.956 | [8] 0.951 | [9] 0.958 | [10] 0.96 | [11] 0.938 | [12] 0.959 | [13] 0.96 | [14] 0.957 | [15] 0.945 | [16] 0.918 | [17] 0.939 | [18] 0.97 | [19] 0.964 | [20] 0.968 | [21] 0.979 | [22] 0.963 | [23] 0.953 | [24] 0.887 | [25] 0.692 | [27] 0.897 | [28] 0.917 | [29] 0.776 | [30] 0.947 | [31] 0.7 | [32] 0.923 | [33] 0.973 | [34] 0.964 | [35] 0.953 | [36] 0.896 | [37] 0.933 | [38] 0.94 | [39] 0.908 | [40] 0.953 | [41] 0.968 | [43] 0.952 | [44] 0.887 | [45] 0.921 | [46] 0.961 | [47] 0.935 | [48] 0.969 | [49] 0.985 | [50] 0.952 | [51] 0.965 | [52] 0.875 | [53] 0.953 | [54] 0.97 | [55] 0.808 | [56] 0.95 | [57] 0.933 | [58] 0.959 | [59] 0.995 | [60] 0.834 | [61] 0.961 | [62] 0.935 | [63] 0.954 | [64] 0.943 | [65] 0.96 | [66] 0.909 | [67] 0.965 | [68] 0.955 | [69] 0.941 | [70] 0.94 | [71] 0.964

FC(F)(F)c1ccc(C2Sc3ccccc3N=C3c4ccccc4CC32)cc1 (configuration not stated)
inactive: [1] 1.01 | [2] 1.03 | [3] 1.01 | [4] 1 | [5] 1.02 | [6] 1.01 | [7] 0.996 | [8] 1 | [9] 0.994 | [10] 1.02 | [11] 1.02 | [12] 1.01 | [13] 1.02 | [14] 0.996 | [15] 1.03 | [16] 0.96 | [17] 1 | [18] 1.01 | [19] 1 | [20] 1.02 | [21] 0.985 | [22] 1.01 | [23] 1.02 | [24] 1.04 | [25] 0.979 | [26] 0.97 | [27] 1.01 | [28] 1.01 | [29] 0.953 | [30] 1 | [31] 0.985 | [32] 0.973 | [33] 1.02 | [34] 1.02 | [35] 0.999 | [36] 0.993 | [37] 0.984 | [38] 1 | [39] 1.04 | [40] 1.01 | [41] 1.1 | [42] 0.87 | [43] 0.987 | [44] 0.991 | [45] 0.981 | [46] 1.02 | [47] 0.995 | [48] 1.02 | [49] 1 | [50] 1.01 | [51] 1.03 | [52] 0.969 | [53] 1.02 | [54] 1.01 | [55] 0.937 | [56] 0.998 | [57] 0.993 | [58] 0.993 | [59] 1.02 | [60] 1 | [61] 1.03 | [62] 1.06 | [63] 1.03 | [64] 1.01 | [65] 1.02 | [66] 0.951 | [67] 1.02 | [68] 0.996 | [69] 0.985 | [70] 1.01 | [71] 1.02
